Potency data for 67 compounds are collected here from PubChem BioAssay AID1347076 (National Center for Advancing Translational Sciences (NCATS), 2019).

Out of some 400,000 compounds screened, about 13,000 (3.2%) were called active. Entries that show only a call come without a potency. Not shown: some 18% with an inconclusive outcome. This is one part of a sample in which actives are shown more often than they occur. Calls follow the shape of the dose curve; as a rule, active = well fitted cell-killing curve with a large enough effect; inconclusive = small, poorly fitted or top-dose-only effect, or effect the other way; inactive = flat fitted curve, though single readings scatter.
Potency is read from the fitted curve at half-maximal effect.

A short description of this experiment: qHTS assay for MDR1-selective chemotherapeutics: Primary screen using the drug-selected MDR subline cells KB-V1. Also: nearly all actives have a fitted effect of over 60% in size. Conditions: KB-V1 MDR cells viability, CellTiter-Glo, 72 h; series mostly up to 46.1 µM. The method in brief:
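KB-V1, DMEM (no phenol red) + 10% FBS; cpd pin-transferred, titration series; 72 h, 37 degrees C; CellTiter-Glo, luminescence. Data normalized, curve-fit.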
In the case of `CC(Oc1ccc(Br)cc1)C(=O)NCC(c1ccco1)N1CCCCC1` (configuration not stated), the Potency is 14.6 µM (active).

On to `O=C(NCc1ccccc1)C(c1ccc(F)cc1)N1CCN(C(=O)C2CCCO2)CC1` (configuration not stated), for which the Potency entry is “inactive”.

In the case of `Cc1nn(-c2ccc(F)cc2)c(-n2cccc2)c1C(=O)N1CCN(c2ccccc2)CC1`, the Potency was 20.6 µM (active).

Consider `O=C(CCSc1ccccc1)N1CCN(c2ccccc2F)CC1`, for which the Potency result was “inactive”.

Take `CC1(C(=O)NS(=O)(=O)C2CC2)CCCN(C(=O)CSc2ccccc2)C1` (configuration not stated): the Potency entry is “inactive”.

For the compound `CCCS(=O)(=O)NC(=O)C1(C)CCCN(C(=O)c2ccnc(Cl)c2)C1` (configuration not stated), the Potency entry is “inactive”.

For `CC(C)Oc1cc(F)ccc1-c1cc(C(=O)Nc2ccc(F)cc2)[nH]n1`, the Potency result was “inactive”.

As for `COc1ccc(CCNc2nc(-c3ccc(F)cc3)cc(C(F)(F)F)n2)cc1OC`, the Potency result is “inactive”.

Consider `Cc1cccc(C(=O)NCCc2nc3ccccc3n2Cc2ccccc2Cl)c1`, for which the Potency result is “inactive”.

For the compound `CC(C)CCn1c(CN(C)Cc2ccccc2)nc2c1c(=O)n(C)c(=O)n2C`, the Potency is 9.2 µM (active).

On to `CCCCN(C=O)c1c(CC)nc2c(OCCC3CCCCC3)cccn12`, for which the Potency result is “inactive”.

Regarding `CCCNC(=O)C(CC)n1nc(CC)n2c(cc3oc(C)cc32)c1=O` (configuration not stated), the Potency entry is “inactive”.

For `Cc1ccc(C(=O)NCCNC(=O)c2cnccn2)cc1`, the Potency entry was “inactive”.

Turning to `Cc1cc(O)cc(O)c1C(=O)Cc1cnn(-c2ccccc2)c1`, the Potency was 16.4 µM (active).

Consider `Cc1ccc(OCC(=O)NC(C)c2ccccc2)cc1C` (configuration not stated), for which the Potency entry is “inactive”.

In the case of `O=C(Nc1cccc(S(=O)(=O)NC2=NCCC2)c1)c1ccc(F)cc1F`, the Potency result is “inactive”.

On to `CCCCc1c(-c2ccc(Cl)cc2)ncn1CCc1ccccc1OC`, for which the Potency was 13 µM (active).

For the compound `CNc1cc(-c2c(OC)cccc2OC)ncn1`, the Potency result was “inactive”.

Take `CCOC(=O)N1CCN(C(=O)c2ccc3c(c2)N(Cc2ccc(C)cc2)CCS3)CC1`: the Potency was 3.26 µM (active).

Take `CCOc1ccccc1N(CC)C(=O)c1cc2ccc3cccnc3c2[nH]1`: the Potency entry was “inactive”.

As for `Cc1nc2ccccc2c(=O)n1NC(=O)c1ccccc1`, the Potency result was “inactive”.

On to `Cc1cc(Br)cn2c(Cc3cccc(F)c3)c(-c3cccc(Br)c3)nc12`, for which the Potency entry was “inactive”.

Consider `COc1ccc(N(CC(=O)N2CCCCCC2)S(=O)(=O)c2ccccc2)cc1`, for which the Potency result was “inactive”.

As for `Cc1cccc(-n2c(=O)c3c(C)c(C)sc3n(CC(N)=O)c2=O)c1`, the Potency entry was “inactive”.

As for `CCCCN(C)S(=O)(=O)c1ccc(C(=O)Nc2sc3c(c2C(N)=O)CC(C)(C)NC3(C)C)cc1`, the Potency result was “inactive”.

For the compound `COC(=O)c1c(-c2cccs2)csc1NC(=O)CSc1ncnc2sc(C)c(C)c12`, the Potency is 18.4 µM (active).

As for `CCOC(=O)c1cc(-c2ccccc2)n(-c2cccc(C(=O)Nc3cc(OC)cc(OC)c3)c2)c1C`, the Potency entry is “inactive”.

`Cc1nc2sc(C)c(C)n2c(=O)c1S(=O)(=O)NCCc1ccc(Cl)cc1`: the Potency entry was “inactive”.

`COC(=O)[C@]12CCCCC=C1N(Cc1ccccc1)C(=O)[C@H](CC(=O)NCc1ccc(C)o1)C2`: the Potency result was “inactive”.

Consider `CC1C(=O)N(Cc2cn(CC3CCCCC3)nn2)CCS(=O)(=O)N1Cc1ccc(-c2cccc(N(C)C)c2)cc1` (configuration not stated), for which the Potency result was “inactive”.

On to `CN(C)CCCOc1ccc(-c2ccc3nccn3c2)cn1`, for which the Potency entry was “inactive”.

As to `CCCN(CCC)S(=O)(=O)c1cc2c(cc1Br)CCN2C(=O)CC`, the Potency entry is “inactive”.

Consider `CC1(C(=O)NS(=O)(=O)Cc2cccc(Cl)c2)CCN1C(=O)Cc1ccc(Cl)cc1Cl` (configuration not stated), for which the Potency result was “inactive”.

Consider `CCOC(=O)[C@]12CCC=C1N(Cc1ccco1)C(=O)[C@H](CC(=O)NCc1cccc(C(F)(F)F)c1)C2`, for which the Potency entry is “inactive”.

For the compound `COC(=O)[C@@]1(Cc2ccc(F)cc2)[C@H]2c3cc(C(=O)N4CCCC4)n(C[C@H](O)CO)c3C[C@H]2CN1C(=O)c1ccccc1`, the Potency result is “inactive”.

With `Cc1cccc(-c2nnc(SC(C)C(=O)Nc3ccccc3)n2C)c1` (configuration not stated), the Potency entry was “inactive”.

In the case of `CSc1ncccc1C(=O)N1CCCC(Nc2ccc(F)c(F)c2)C1` (configuration not stated), the Potency entry was “inactive”.

Consider `Cc1ccc(C)c2[nH]c(=O)c(CCNC(=O)c3cccs3)cc12`, for which the Potency result is “inactive”.

Turning to `CCOc1cc(/C=N/O)ccc1OCc1ccccc1F`, the Potency result was “inactive”.

Consider `CCN(CC)C(=O)C1=C(C)N(Cc2ccccc2)C(=O)C(CC(=O)NC(c2ccccc2)c2ccccc2)C1` (configuration not stated), for which the Potency entry was “inactive”.

As to `Cc1ccc(C)c(NC(=O)CCC(=O)NNC(=O)c2cccs2)c1`, the Potency result is “inactive”.

For `C=CCn1c2c(c3ccccc31)CCC2`, the Potency entry is “inactive”.

On to `N=c1c2c3c(sc2ncn1N)CCCCC3`, for which the Potency entry was “inactive”.

`COc1ccc(CCNC(=O)COC(=O)/C=C/c2cccs2)cc1OC`: the Potency result is “inactive”.

With `OC[C@@H]1CN(Cc2cccs2)C[C@H](n2cnc3c(Nc4ccccc4)ncnc32)O1`, the Potency result was “inactive”.

For `O=S(=O)(Cc1ccc(Cl)cc1Cl)c1ccc(Cl)cc1`, the Potency was 1.46 µM (active).

Consider `CC(C)Nc1ncnc2c1nnn2Cc1ccccc1`, for which the Potency result is “inactive”.

For `Cc1cccc(N2CCN(C(=O)c3cccc(S(=O)(=O)N4CCc5ccccc5C4)c3)CC2C)c1` (configuration not stated), the Potency is 2.59 µM (active).

With `CC(C)CC1C(=O)N(Cc2cn(Cc3ccco3)nn2)CCS(=O)(=O)N1Cc1ccc(-c2ccc(Cl)c(Cl)c2)cc1` (configuration not stated), the Potency entry was “inactive”.

With `Cc1ccc(NC(=O)Cn2cnc3nc4c(cc3c2=O)CCCC4)cc1Cl`, the Potency result was “inactive”.

As for `Cc1ccc(C)c(NC(=S)NNC(=S)Nc2ccc(C(C)C)cc2)c1`, the Potency entry is “inactive”.

As to `COc1ccc(S(=O)(=O)Nc2cc3c(C(=O)OC(C)C)c(C)oc3c3ccccc23)cc1`, the Potency was 5.17 µM (active).

For `CC1=C(C(=O)N2CCOCC2)CC(CC(=O)NCc2ccco2)C(=O)N1Cc1ccc(F)cc1` (configuration not stated), the Potency entry is “inactive”.

For the compound `CC(=O)Nc1cccc(-c2csc(Nc3cccc(C)n3)n2)c1`, the Potency was 20.6 µM (active).

On to `COc1cc2[nH]c(O)c(C=O)c2cc1OC`, for which the Potency result is “inactive”.

As for `O=C(Nc1cc(F)ccc1F)c1ccc2c(=O)n3c(nc2c1)CCC3`, the Potency entry is “inactive”.

Take `CC(=O)c1ccccc1NC(=O)C1CC(=O)N(c2ccc3c(c2)OCCO3)C1` (configuration not stated): the Potency was 16.4 µM (active).

As to `Cc1ccc(C)c(N2CCN(C(=O)CCCCCn3c(=S)[nH]c4ccc(N5CCOCC5)cc4c3=O)CC2)c1`, the Potency result was “inactive”.

`O=C(NC1CC1)c1cccc(Br)c1`: the Potency entry was “inactive”.

As to `CCc1nc2c(OCc3cccc(OC)c3)cccn2c1N(C)C(=O)C(C)C`, the Potency entry is “inactive”.

Take `O=C(NCCN1CCOCC1)C1CCN(S(=O)(=O)c2ccccc2)CC1`: the Potency entry is “inactive”.

Consider `Nc1nnc(SCC(=O)Nc2ccc3nc(SCC(=O)Nc4ccccc4)sc3c2)s1`, for which the Potency was 23.1 µM (active).

Take `CC1(Oc2ccccc2-c2ccno2)CCN(Cc2ccc(-c3ccccc3)o2)C1` (configuration not stated): the Potency entry is “inactive”.

As to `Cc1cccc2c1-c1sc(C(=O)Nc3ccc(F)cc3F)cc1CO2`, the Potency result is “inactive”.

Turning to `Cc1cc(C(=O)N/N=C\C(Br)=C\c2ccccc2)c(C)o1`, the Potency result is “inactive”.

Regarding `CCN(CC)c1cc(NC2CCCCC2)c2c3c(onc13)-c1ccccc1C2=O`, the Potency entry is “inactive”.

In the case of `COc1ccc(-c2ccc(CN3C(C(C)C)C(=O)N(Cc4cn(CC5CCCCC5)nn4)CCS3(=O)=O)cc2)cn1` (configuration not stated), the Potency entry was “inactive”.
